These results are taken from PubChem BioAssay (NCI).

About 83,000 compounds went through this panel and 20% of them were active in at least one assay; those are over-represented in the sample as a whole.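 Cells were grown in 96-well plates and exposed to the test compound at a single concentration for 48 hours; results are reported as percent growth, with values below 10 considered active.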 Unmarked numbers belong to inactive results. Activity calls are given as the source filed them.

What all share (assay): NCI-60 one-dose screen, 48 h (100 = growth as untreated, 0 = no growth, -100 = all killed)
One assay relates to HOP-92 NSCLC. The note with it: 10 µM unless noted.
A further assay relates to COLO 205 colon. The note with it: 10 µM.
The subject of another assay is HT29 colon. The note with it: 10 µM unless noted.
The subject of the next assay is SNB-75 CNS. The note with it: 10 µM unless noted.
In another assay the test system is PC-3 prostate. The note with it: 10 µM unless noted.
For the next assay, the system named is SK-MEL-5 melanoma. The note with it: 10 µM unless noted.
A further assay deals with SR leukemia. The note with it: 10 µM.
The subject of a further assay is RPMI-8226 leukemia. The note with it: 10 µM unless noted.
The subject of a further assay is OVCAR-5 ovarian. The note with it: 10 µM unless noted.
The next assay has as its system IGROV1 ovarian. The note with it: 10 µM.
A further assay deals with HS 578T breast. The note with it: 10 µM unless noted.
A further assay relates to MCF7 breast. The note with it: 10 µM unless noted.
Another assay relates to A549/ATCC NSCLC. The note with it: 10 µM unless noted.
A further assay deals with SK-MEL-28 melanoma. The note with it: 10 µM unless noted.
The test system of the next assay is EKVX NSCLC. The note with it: 10 µM unless noted.
The test system of another assay is CCRF-CEM leukemia. The note with it: 10 µM unless noted.
A further assay relates to OVCAR-3 ovarian. The note with it: 10 µM unless noted.
The subject of a further assay is NCI-H522 lung. The note with it: 10 µM unless noted.
A further assay relates to CAKI-1 renal. The note with it: 10 µM unless noted.

As to `Cc1cc([N+](=O)[O-])c(Cl)cc1NS(=O)(=O)c1ccccc1`, the growth was -3.58% (active) in the assay on HOP-92 NSCLC; 91.9% with COLO 205 colon; 82.1% in the assay with HT29 colon; 64.1% in the assay on SNB-75 CNS; 81.2% with PC-3 prostate; 43.6% with SK-MEL-5 melanoma. In addition, the growth in the assay with SR leukemia is 64.3%; in the assay with RPMI-8226 leukemia, 37.3%; with OVCAR-5 ovarian, 83.5%; with IGROV1 ovarian it was 85%; in the assay on HS 578T breast, 72.5%; in the assay with MCF7 breast, 73.9%.
Regarding `CCOC(=O)/C=C(\C)Nc1ccc(N/C(C)=C/C(=O)OCC)c2c1Oc1ccccc1O2`, the growth in the assay with HOP-92 NSCLC was 79%; in the assay on A549/ATCC NSCLC it was 106%; in the assay with COLO 205 colon it was 121%; in the assay with SNB-75 CNS it was 103%; in the assay with PC-3 prostate, 103%; with SK-MEL-5 melanoma, 79.9%. Further, the growth in the assay on SK-MEL-28 melanoma was 114%; with EKVX NSCLC it was 89%; with CCRF-CEM leukemia it was 43.2%; in the assay with SR leukemia it was 78.3%; in the assay with RPMI-8226 leukemia, 83.2%; with OVCAR-5 ovarian, 106%. The growth is 92.6% in the assay on OVCAR-3 ovarian and 93.7% with MCF7 breast.
Turning to `Nc1ncnc2c1c(C(=O)NO)cn2C1OC(CO)C(O)C1O` (stereo not drawn), the growth in the assay on HOP-92 NSCLC is -37% (active); in the assay with NCI-H522 lung it was -51.1% (active); in the assay on HT29 colon, 7.07% (active); in the assay with SNB-75 CNS it was 4.46% (active); in the assay with PC-3 prostate it was -20.9% (active); in the assay with SK-MEL-5 melanoma, -93% (active). The growth was -52.3% (active) in the assay with SK-MEL-28 melanoma; 6.87% (active) with EKVX NSCLC; -23.1% (active) in the assay on CAKI-1 renal; -17.6% (active) with CCRF-CEM leukemia; -7.79% (active) in the assay with SR leukemia; -21.7% (active) in the assay with RPMI-8226 leukemia. In addition, the growth is 16.5% with OVCAR-5 ovarian; -71.1% (active) with IGROV1 ovarian; -49.3% (active) with OVCAR-3 ovarian; -7.9% (active) with HS 578T breast; -47.3% (active) with MCF7 breast.
Turning to `O1[As]2O[As]3O[As]1O[As](O2)O3`, the growth with HOP-92 NSCLC is -24.4% (active); with NCI-H522 lung, -63.4% (active); in the assay on A549/ATCC NSCLC, 37.8%; with HT29 colon it was -21.1% (active); with SNB-75 CNS, -0.103% (active); in the assay with PC-3 prostate, 10.7%. Further, the growth with SK-MEL-5 melanoma was -91.5% (active); with SK-MEL-28 melanoma, -17.6% (active); in the assay with EKVX NSCLC, 5.14% (active); in the assay with RPMI-8226 leukemia it was 15.1%; in the assay on OVCAR-5 ovarian, 18.7%; in the assay on IGROV1 ovarian, 14.6%. In addition, the values for the growth in the assay with OVCAR-3 ovarian and with MCF7 breast were -35.3% (active) and 6.19% (active), respectively.
Turning to `ClCCN(CCCl)c1ccc(C=NCCc2c[nH]c3ccccc23)cc1`, the growth in the assay with NCI-H522 lung was 92.4%; in the assay on A549/ATCC NSCLC it was 88.6%; in the assay on COLO 205 colon, 106%; in the assay on HT29 colon it was 85.1%; in the assay with SNB-75 CNS it was 82.5%; in the assay on PC-3 prostate, 57%. Moreover, the growth is 75.8% with SK-MEL-5 melanoma; 108% in the assay on SK-MEL-28 melanoma; 106% with EKVX NSCLC; 23.5% in the assay with CAKI-1 renal; 54.1% with CCRF-CEM leukemia; 31.9% in the assay with SR leukemia. Moreover, the growth with RPMI-8226 leukemia was 85.6%; in the assay on OVCAR-5 ovarian, 94.5%; with IGROV1 ovarian, 84.2%; in the assay on OVCAR-3 ovarian it was 93.3%; in the assay on HS 578T breast, 89.8%; in the assay on MCF7 breast, 56%.
As to `CO[C@@H]([CH2][Hg][S]C#N)[C@@H]([CH2][Hg][S]C#N)OC`, the growth is 76.2% in the assay with HOP-92 NSCLC; 48.1% in the assay on NCI-H522 lung; 102% in the assay with A549/ATCC NSCLC; 66.2% in the assay on COLO 205 colon; 84.5% in the assay with SNB-75 CNS; 78.8% in the assay on PC-3 prostate. For the same compound, the growth was 107% in the assay with SK-MEL-5 melanoma; 112% in the assay on EKVX NSCLC; 107% with CAKI-1 renal; 66.5% in the assay with SR leukemia; 107% in the assay with OVCAR-5 ovarian; 63.9% with IGROV1 ovarian. The growth was -100% (active) in the assay with OVCAR-3 ovarian and 98.6% in the assay with HS 578T breast.
Regarding `O=[N+]([O-])c1ccc(/C=C/C=C/c2ccc(S(=O)(=O)F)cc2)c(Cl)c1`, the growth was 86.1% in the assay with HOP-92 NSCLC; 83.8% in the assay with NCI-H522 lung; 98.6% with A549/ATCC NSCLC; 96% in the assay on HT29 colon; 71.7% with SNB-75 CNS; 91.8% in the assay on PC-3 prostate. In addition, the growth with SK-MEL-5 melanoma was 97.9%; in the assay with SK-MEL-28 melanoma it was 98.6%; with CAKI-1 renal, 98.3%; with CCRF-CEM leukemia, 85.8%; in the assay on SR leukemia, 77.9%; in the assay on OVCAR-5 ovarian it was 112%. The growth is 104% in the assay with IGROV1 ovarian, 109% with OVCAR-3 ovarian, 111% in the assay with HS 578T breast and 102% in the assay on MCF7 breast.
`O=C1NC2(CCNCC2)Nc2ccccc21`: the growth in the assay on HOP-92 NSCLC was 107%; in the assay on NCI-H522 lung, 97.5%; with A549/ATCC NSCLC, 69.1%; in the assay with HT29 colon, 98.2%; in the assay on SNB-75 CNS, 82.8%; in the assay with PC-3 prostate it was 88.5%. The growth in the assay on SK-MEL-5 melanoma was 114%; in the assay on SK-MEL-28 melanoma, 116%; in the assay on EKVX NSCLC it was 109%; in the assay with CCRF-CEM leukemia, 94.9%; in the assay with SR leukemia, 86.9%; in the assay on OVCAR-5 ovarian, 115%. Also, the growth is 113% in the assay on IGROV1 ovarian, 108% with OVCAR-3 ovarian, 102% in the assay with HS 578T breast and 107% with MCF7 breast.
Regarding `Nc1c(Br)cc2c3c(cccc13)-c1ccccc1-2`, the growth in the assay on HOP-92 NSCLC was 25%; in the assay on A549/ATCC NSCLC it was 77.2%; in the assay on HT29 colon it was 103%; in the assay on SNB-75 CNS, 60.9%; in the assay on PC-3 prostate, 47.4%; with SK-MEL-5 melanoma, 84.8%. Also, the growth in the assay on SK-MEL-28 melanoma was 99.7%; with EKVX NSCLC it was 53.1%; with CAKI-1 renal, 57.4%; in the assay with CCRF-CEM leukemia, 48.8%; with SR leukemia it was 9.02% (active); in the assay with OVCAR-5 ovarian, 76.8%. The growth with IGROV1 ovarian was 48.1%; with OVCAR-3 ovarian, 64.4%; in the assay with HS 578T breast, 50%; with MCF7 breast it was 38.7%.
For the compound `NC(Cc1ccc(O)cc1)C(=O)N/N=C/c1ccc(N(CCCl)CCCl)cc1` (stereo not drawn), the growth was 82.1% in the assay with HOP-92 NSCLC; 52.3% in the assay on A549/ATCC NSCLC; 112% in the assay on COLO 205 colon; 100% in the assay on HT29 colon; 70.2% in the assay with SNB-75 CNS; 56% in the assay with PC-3 prostate. Moreover, the growth with SK-MEL-5 melanoma was 88.9%; with SK-MEL-28 melanoma, 108%; in the assay on EKVX NSCLC, 92.7%; with CAKI-1 renal it was 25.9%; in the assay with SR leukemia, 18%; with OVCAR-5 ovarian, 115%. Also, the growth in the assay with IGROV1 ovarian is 63.4%; in the assay with OVCAR-3 ovarian it was 101%; in the assay on HS 578T breast it was 91.9%; with MCF7 breast, 54.5%.
